# Several values for one entry are separate records, joined by “and”; a condition that tells them apart may be missing. Equal values may be shown once. Records with an inconclusive call do not appear. Where a structure was tested more than once in an assay, its records may differ in their call. Activity calls are given as the source filed them. The calls were made as follows, unless noted: active = hit-call score of the fitted dose curve at least 0.9, where 1 is the maximum; inconclusive = response in the unintended direction; inactive = score below 0.9.
# What was measured:
# [1] = biological target: Retinoic acid receptor RXR-alpha (Homo sapiens) (UniProt P19793); test: OT_NURR1_NURR1RXRa_0480: Odyssey Thera (OT) 8-hour HEK293T Protein Complementation Assay for Nurr1/retinoid X receptor (RXR) (AID 2283385)
# In short: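 Interaction of bait and prey reconstitutes a functional reporter, whose fluorescence was measured in HEK293T cells dosed with compound for 8 hours. Signal gain relative to DMSO defined the single endpoint.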
# [2] = biological target: Retinoic acid receptor RXR-alpha (Homo sapiens) (UniProt P19793); test: OT_NURR1_NURR1RXRa_1440: Odyssey Thera (OT) 24-hour HEK293T Protein Complementation Assay for Nurr1/retinoid X receptor (RXR) (AID 2283386)
# In short: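 Steps: fragment-tagged Nurr1 and RXRα expressed in HEK293T; compounds added; after 24 h, complemented reporter quantified by fluorescence intensity; signal increase over DMSO fitted as the single endpoint.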
# [3] = biological target: Peroxisome proliferator-activated receptor gamma (Homo sapiens) (UniProt P37231); test: OT_PPARg_PPARgSRC1_0480: Odyssey Thera (OT) 8-hour Protein-Complementation Assay for Peroxisome Proliferator-activated Receptor Gamma / SRC-1 Co-activator (AID 2283387);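 also: nuclear to cytoplasmic split Venus YFP fluorescence ratio reporting PPARg SRC-1 interaction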
# In short: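 Split-YFP (IFP1/IFP2) PPARg/SRC-1 reporter, HEK293T, 37 °C, 5% CO2; 8 h compound; formaldehyde fix + Draq5; high-content imaging, N/C ratio, ≥350 cells/image, positive direction vs DMSO.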
# [4] = biological target: Peroxisome proliferator-activated receptor gamma (Homo sapiens) (UniProt P37231); test: OT_PPARg_PPARgSRC1_1440: Odyssey Thera (OT) 24-hour Protein-Complementation Assay for Peroxisome Proliferator-activated Receptor Gamma/ SRC-1 Co-activator (AID 2283388);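 also: nuclear to cytoplasmic ratio of reconstituted Venus YFP fluorescence in fixed imaged cells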
# In short: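 Transient HEK293T, YFP fragments 1-158/159-239 (mutant IFP1/IFP2) fused to PPARg/SRC-1; 24 h dosing; fix 4% formaldehyde, Draq5; Opera imaging 488/635 nm; N/C ratio, gain vs DMSO.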
# [5] = CEETOX_H295R_ANDR: CeeTox H295R High-throughput Steroidogenesis Assay for Androstenedione (ANDR) (AID 2283436; active = hit-call score of the fitted dose curve at least 0.9, where 1 is the maximum; inactive = score below 0.9;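 also: human H295R adrenal cells exposed for 48 h with androstenedione measured in medium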); details: actives raise or lower the signal
# In short: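 48 h chemical exposure, H295R cells, DMEM/F12 + ITS+ and Nu-Serum. Medium androstenedione: MTBE extraction, C18 reverse-phase HPLC, ESI+ MS/MS. Fit bidirectional vs DMSO; MTT viability in same wells.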
# Peroxisome proliferator-activated receptor gamma (Homo sapiens), sequence (P37231 whole entry, looked up, the tested form may be a part): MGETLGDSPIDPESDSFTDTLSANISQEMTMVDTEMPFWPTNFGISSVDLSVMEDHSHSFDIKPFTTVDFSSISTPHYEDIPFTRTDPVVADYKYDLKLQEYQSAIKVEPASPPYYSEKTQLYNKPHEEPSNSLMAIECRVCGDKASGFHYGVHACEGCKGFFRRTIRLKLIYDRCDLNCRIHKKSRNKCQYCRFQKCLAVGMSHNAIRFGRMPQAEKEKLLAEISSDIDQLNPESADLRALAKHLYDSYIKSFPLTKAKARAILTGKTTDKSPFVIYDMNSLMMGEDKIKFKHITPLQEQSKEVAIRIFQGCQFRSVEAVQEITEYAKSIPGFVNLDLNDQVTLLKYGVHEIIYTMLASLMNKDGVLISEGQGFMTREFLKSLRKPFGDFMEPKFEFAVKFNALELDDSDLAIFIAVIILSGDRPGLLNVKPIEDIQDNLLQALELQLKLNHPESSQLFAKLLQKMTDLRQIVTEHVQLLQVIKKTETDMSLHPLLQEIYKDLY
# Retinoic acid receptor RXR-alpha (Homo sapiens), sequence (P19793 whole entry, looked up, the tested form may be a part): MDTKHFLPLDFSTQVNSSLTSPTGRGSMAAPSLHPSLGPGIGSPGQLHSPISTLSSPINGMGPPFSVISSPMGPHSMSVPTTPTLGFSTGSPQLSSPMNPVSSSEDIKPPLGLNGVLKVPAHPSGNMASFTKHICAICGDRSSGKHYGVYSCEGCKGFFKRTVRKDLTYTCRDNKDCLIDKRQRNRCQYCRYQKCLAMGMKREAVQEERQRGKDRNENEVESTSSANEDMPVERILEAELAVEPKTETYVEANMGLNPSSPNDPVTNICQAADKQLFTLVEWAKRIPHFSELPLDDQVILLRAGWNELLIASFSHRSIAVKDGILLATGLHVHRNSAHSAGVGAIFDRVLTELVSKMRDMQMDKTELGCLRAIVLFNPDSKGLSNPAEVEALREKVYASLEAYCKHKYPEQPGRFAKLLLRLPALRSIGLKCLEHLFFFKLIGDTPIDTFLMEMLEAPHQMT
smiles,measurement,setting,value
NC(=O)NO,outcome,[1],inactive
same,outcome,[2],inactive
CC(C)=CCCC(C)CCO (stereo unspecified),AC50,[1],90.2 µM (active)
same,outcome,[1],inactive
same,outcome,[2],inactive
same,outcome,[3],inactive
same,outcome,[4],inactive
O=C(O)c1cccc(Oc2ccccc2)c1,outcome,[1],inactive
same,outcome,[2],inactive
same,outcome,[3],inactive
CCCN(C1CCN(C(=O)C2CCNCC2)CC1)[C@@H]1CCc2ccc(OC)cc2C1,AC50,[1],87.3 µM (active)
same,AC50,[2],64.8 µM (active)
same,outcome,[3],inactive
CC/C(=C\C(=N/O)C(N)=O)C(C)[N+](=O)[O-] (stereo unspecified),AC50,[1],31.6 µM (active)
same,outcome,[2],inactive
same,outcome,[3],inactive
O=C1OC(=O)C2C3C=CC(C3)C12 (stereo unspecified),outcome,[1],inactive
same,outcome,[2],inactive
same,outcome,[3],inactive
CCOC(=O)COc1ccc2c(c1)CC(NCC(O)c1cccc(Cl)c1)CC2 (stereo unspecified),AC50,[1],154 nM (active) and 591 nM (active)
same,AC50,[2],10.7 µM (active) and 10.3 µM (active)
same,outcome,[3],inactive
Clc1nc(Cl)c(Cl)c(Cl)c1Cl,outcome,[1],inactive
same,outcome,[2],inactive
same,outcome,[3],inactive
O=P(OC(CCl)CCl)(OC(CCl)CCl)OC(CCl)CCl,outcome,[1],inactive
same,outcome,[2],inactive
same,outcome,[3],inactive
CN(C)c1ccc(N=NS(=O)(=O)O)cc1,outcome,[1],inactive
O=C(O)c1cccc(N(Cc2cccnc2)c2ccc(OC(F)F)c(OC(F)F)c2)c1,outcome,[5],inactive
Fc1ccccc1[C@@H](F)COC1CCC(Nc2ncnc3[nH]ncc23)CC1 (stereo partly specified),outcome,[5],inactive
